Here are results for 29 compounds from PubChem BioAssay AID1345083 (National Center for Advancing Translational Sciences (NCATS), 2018).

SMILES strings stand for the structures. Hit rate of the full screen: of about 94,000 compounds, about 6,200 (6.6%) were called active. Inconclusive results (about 31%) are left out. The call rests on the fitted dose curve; in most records, active means well fitted inhibition curve with a large enough effect; inconclusive means small, poorly fitted or top-dose-only effect; inactive means flat fitted curve, though single readings scatter. What follows is part of a selection rich in actives, with near analogues and random picks from the rest. Where a call stands in place of a potency, no number is given.
Potency means the concentration at half of the fitted maximal effect.

This test can be described thus: Cytotoxic Profiling in HEK 293 Cell Line of Diverse Libraries Using Quantitative High-Throughput Screening. Further: nearly all actives have a fitted effect of over 60% in size. To be noted: HEK 293 viability, ATP luminescence (CellTiter-Glo), 48-72 h; series mostly up to 115 µM. From the text:
Cell-based phenotypic screening is a commonly used approach to discover biological pathways, novel drug targets, chemical probes and high-quality hit-to-lead molecules. Many hits identified from high-throughput screening campaign are ruled out through a series of follow-up potency, selectivity/specificity, and cytotoxicity assays. Prioritization of molecules with little or no cytotoxicity for a more in-depth downstream evaluation influence the future direction of projects, so cytotoxicity profiling of the screening libraries at early stage is essential for increasing the likelihood of candidate success. In this study, we analyzed results from a cell-based cytotoxicity screening campaign, comprising nearly 10,000 compounds in NCATS annotated libraries, and over 100,000 compounds in a diversity library, evaluated in four normal cell lines (HEK 293, NIH 3T3, CRL-7250 and HaCat) and a cancer cell line (KB 3-1, a HeLa subline) with overall screening outcomes, hit rates, pan-activity and selectivity. For the annotated library, we also examined the primary targets and mechanistic pathways regularly associated with cell death. To our knowledge, this is the first study to use high-throughput screening to profile large libraries for cytotoxicity assessment in both normal and cancer cell lines. In summary, the results generated here constitutes a valuable resource for the scientific community and provides insight on identifying cytotoxic compounds with particular mechanisms of action, and prioritizing compounds with suitable cytotoxicity profile for further evaluation.
HEK 293 cells were seeded into white 1536-well plates using a Multidrop Combi peristaltic dispenser (ThermoFisher, Waltham, MA) at a density of 250 cells/well in 5 uL of medium respectively. A pintool (Kalypsys) was used to transfer 23 nL of compound solution to the 1536-well assay plates. After 48 or 72 hr incubation at 37 degree Celsius, 5% CO2 and 95% humidity, 2.5 uL of CellTiter-Glo (Promega) was dispensed into each well using a dispenser (Aspect Automation, St. Paul, MN) with solenoid valves (Lee Valves, Westbrook CT). Plates were left at room temperature for 10 min before imaging the ATP-coupled luminescence using a ViewLux microplate imager (PerkinElmer, Waltham, MA).
Background: In ATP-based viability assays light output follows the ATP content of the culture.
Turning to `O=C(CCC1CCCC1)N1CCN2CCS(=O)(=O)N(C3CC3)C(=O)C2C1` (centres undefined), the Potency result is “inactive”.

Take `Cc1ccc(-c2nc(C3CC(=O)N(c4ccc(Cl)cc4)C3)no2)cc1C` (centres undefined): the Potency entry was “inactive”. The value for `O=C(NCc1cccc(F)c1)C1CN(c2ccccc2)C(=O)N1` (centres undefined) was “inactive”. In the case of `COC(=O)[C@H](CC1CCCCC1)NC(=O)[C@@H]1CN(C(=O)c2ccc(N(C)C)cc2)CCN1C(C)=O`, the Potency entry was “inactive”. Turning to `CCc1cccc(NC(=O)C2(C)CCCCC(=O)N2)c1` (centres undefined), the Potency result is “inactive”.

As to `COc1cccc(CN2CCC(N3C(=O)c4c(c(C)nn4-c4ccccc4)C3C3CC3)CC2)c1` (centres undefined), the Potency was 35.5 µM (active).

Take `CO[C@H]1CN(C(C)C)[C@H]1C1CCN(C(=O)NCCc2ccccc2)CC1`: the Potency result was “inactive”.

As for `CCCN1C(=O)NC(Cc2nc(-c3cccnn3)no2)C1=O` (centres undefined), the Potency result was “inactive”. As to `O=C(NC1CCCN(c2ccc3nnc(C4CC4)n3n2)C1)c1ccccn1` (centres undefined), the Potency entry is “inactive”. Turning to `Cc1cccc(-c2cc(C3CCN(S(=O)(=O)c4cccc(C#N)c4)CC3)[nH]n2)c1`, the Potency was 25.1 µM (active). For `COc1cccc(CC(=O)NC2CCN(c3cn[nH]c(=O)c3)CC2)c1` the value was “inactive”. The value for `CC(C)C(=O)N1CC(n2cc(COc3ccc(F)cc3)nn2)C1` was “inactive”; that for `COc1ccc(C(=O)Nc2cccc(-c3nnc4n3CCCC4)c2)cc1` was “inactive”; that for `O=C(CCn1cccn1)N[C@@H]1CN(Cc2ccccc2)C[C@H]1CO` was “inactive”.

Regarding `O=C(N1CCCC(Cc2nc(C3CCOCC3)no2)C1)C1(c2ccccc2)CC1` (centres undefined), the Potency entry was “inactive”. Consider `COc1ccc(C)cc1NC(=O)Cn1nc2n(c1=O)CCCC2`, for which the Potency result was “inactive”. With `NCc1ccc(-c2cncnc2)cc1`, the Potency result was “inactive”.

Take `CCOc1ccccc1CN1CCC2(CCN(Cc3cncs3)CC2)Oc2ccccc21`: the Potency was 44.7 µM (active).

In the case of `COc1ccc(C(=O)N2CCc3n[nH]c(=O)n3CC2)cc1F`, the Potency result is “inactive”.

As for `CN(C)C(=O)c1cccnc1OC1CCN(S(=O)(=O)c2ccc(F)c(F)c2)C1` (centres undefined), the Potency entry is “inactive”. For `CCOc1ccc(CC(=O)N2C[C@@H](N)C[C@H]2C(=O)NC(C)C)cc1` the value was “inactive”; for `O=C(Nc1ccccc1F)N1CCc2nnc(C3CC3)n2CC1`, “inactive”; for `O=C(c1cccnc1)N1CCC(c2nnc(Cn3cccn3)n2C2CC2)CC1`, “inactive”. For `O=C1CCN(Cc2ccc(C(F)(F)F)cc2)CCCOCCN1` the value was “inactive”; for `CC(C)C1=NOC2(CCN(C3CCCCC3)CC2)C1`, “inactive”. As for `COCCn1ccc2c(NC(=O)Cn3nc4c(cc3=O)CCCC4)cccc21`, the Potency result was “inactive”. For `C[C@H](C(=O)N1Cc2ccccc2CC2(CCN(Cc3ccncc3)CC2)C1)c1ccccc1`, the Potency was 50.1 µM (active).

For `CCN1CC2(CCN(C(=O)c3cccc(N4CCOCC4)c3)CC2)OC1=O`, the Potency result was “inactive”. For `O=C(c1ccoc1)N1CCCN(C(=O)C2COc3ccccc3C2)CC1` (centres undefined), the Potency result was “inactive”.
